PubChem BioAssay AID2314 (National Center for Advancing Translational Sciences (NCATS), 2010)
About 37,000 (12%) of roughly 300,000 compounds were called active. Rule as the data show it: active = max response mostly above about 13% (no sharp cut-off); inactive = mostly below about 14%. Only a selection was taken, and actives are over-represented in it overall.

assay: Cycloheximide Counterscreen for Small Molecule Inhibitors of Shiga Toxin; conditions: cell reporter, cycloheximide protein synthesis inhibition counterscreen; hits give high values; also: read at 38.3 µM for the half of the compounds with a filed dose; 0% is about no effect

Compound | max response
CCCCN(CC)C(=S)Nc1ccc2nc3n(c(=O)c2c1)CCCCC3 | -3.24% (inactive)
O=C(C1CCN(S(=O)(=O)Cc2ccccc2)CC1)N1CCCc2ccccc21 | 11.2% (inactive)
CC(C)(C)OC(=O)NCCCCCC(=O)N/N=C/c1coc2ccccc2c1=O | 37.7% (active)
Oc1ccc(CNc2ccccc2O)cc1 | 35.8% (active)
COc1cccc(-c2cc(C(=O)N/N=C/c3ccc(OC)c(COC(C)=O)c3)c3ccccc3n2)c1 | 2.97% (inactive)
Cc1cc(/C=N/NC(=O)c2cccnc2)c(C)n1CC(C)C | 42.1% (active)
CC(C)(C)NCc1cc(Br)ccc1OC1CCCC1 | -4.63% (inactive)
COc1ccc(CCN(C)C(=O)C23CC4CC(CC(Cl)(C4)C2)C3)cc1OC | 6.24% (inactive)
O=c1cc(C(F)(F)F)[nH]c(=O)n1C1CCCCC1 | 6.49% (inactive)
COCCn1c(N)c(NCc2ccccc2)c(=O)[nH]c1=O | -1.16% (inactive)
CCCOc1ccccc1-c1nc(SCCC(=O)O)n[nH]1 | -3.17% (inactive)
CCC(=O)N(Cc1cc2ccccc2[nH]c1=O)c1ccc(OC)cc1 | -1.99% (inactive)
Cc1c(CC(=O)NCC(=O)NCC(=O)O)c(=O)oc2cc3oc4c(c3cc12)CCCC4 | -2.59% (inactive)
Cc1c(C(=O)Nc2cccc(-c3nnc4n3CCCCC4)c2)oc2ccccc12 | 13% (inactive)
COc1ccccc1CC(=O)NCCc1c[nH]c2ccccc12 | 5.67% (inactive)
O=C(CN1CCN(c2ccc(Cl)cc2)CC1)N1CCCC1 | 6.76% (inactive)
O=S1(=O)C=C(SCCN2CCCC2)c2ccccc21 | 4.83% (inactive)
CCOc1ccc(N/C=C/C(=O)c2ccccc2)cc1 | 38.2% (active)
CCOC(=O)c1cnc(SCC(=O)Nc2cccc(OC)c2)nc1N | -6% (inactive)
O=C(O)c1ccc(OCC2CCCO2)cc1 (centres undefined) | -2.17% (inactive)
COc1ccc(N2CCN(C(=S)Nc3ccc(S(N)(=O)=O)cc3)CC2)cc1 | -1.06% (inactive)
Cc1cc(-c2csc(N)n2)c(C)n1Cc1ccccc1 | 22.9% (active)
O=C(Nc1ccc(NC(=O)c2cccs2)cn1)c1ccco1 | 51.1% (active)
CCN1CCN(C(=O)Cn2nc(C)n3c(cc4c(OC)cccc43)c2=O)CC1 | 1.35% (inactive)

Compound | max response
CCCn1nc(NC(=O)C(C)C)c2cc3cc(OC)ccc3nc21 | 17% (inactive)
CCc1cc(C(N)=O)c(NC(=O)c2ccc(OC)cc2)s1 | 19.3% (active)
O=C(CCC1CCCN(Cc2ccc(O)c(Cl)c2)C1)NCc1ccccc1F (centres undefined) | -1.08% (inactive)
Cc1ccc(CSc2nnc(-c3cnccn3)n2C)cc1 | 10.9% (active)
CNc1nc(-c2ccccc2)cc(-c2ccccc2)n1 | -1.91% (inactive)
Cn1nnc(NC(=O)CSc2ncn[nH]2)n1 | -1.09% (inactive)
O=C(OCC(=O)c1c[nH]c2ccccc12)c1cccc(O)c1 | 72.9% (active)
Cc1ccc(S(=O)(=O)NC2CCCCCC2)cc1C(N)=O | -1.91% (inactive)
O=C(NNC1CC(=O)N(c2cccc(Cl)c2)C1=O)c1cccnc1 (centres undefined) | 0.896% (inactive)
Cn1c2ccccc2c(=O)c2c(=O)n(Cc3ccco3)c(COc3ccccc3)nc21 | -1.78% (inactive)
CC(C)C[C@@H](NC(=O)[C@H]1CCCN1C(=O)Cc1ccccc1)C(N)=O | 8.92% (inactive)
CS(=O)(=O)c1ccc(Cl)c(NC(=O)Nc2ccccc2)c1 | -1.05% (inactive)
O=C(Nc1cccc(NC(=O)c2cccc(F)c2)c1)c1ccccc1 | 9.34% (inactive)
CCOC(CNC(=O)C(=O)NCC(c1ccco1)N1CCN(c2ccc(OC)cc2)CC1)OCC (centres undefined) | -5.43% (inactive)
CCOc1ccc(CN2CCC(n3nccc3NC(=O)C3CC3)CC2)cc1CO | -1.74% (inactive)
Cc1ccc(C(=O)NC(=S)Nc2ccc(N3CCOCC3)cc2)cc1 | 13.6% (inactive)
O=[N+]([O-])c1ccccc1NCc1ccc(Cl)cc1 | 19.5% (active)
Oc1ccc(-c2[nH]ncc2-c2nc3ccccc3s2)c(O)c1 | 10.7% (inactive)
CCC1=NN2C(=N)/C(=C/c3cc(C)n(-c4ccccc4)c3C)C(=O)N=C2S1 | 4.37% (inactive)
O=C(Cc1cccs1)N1CCCC(c2nc(-c3ccc(S(=O)(=O)N4CCCC4)cc3)no2)C1 (centres undefined) | -2.82% (inactive)
O=C(Cc1cccs1)NCc1cccc(C(F)(F)F)c1 | 36.1% (active)
CCCc1ccc(-c2csc(NC(=O)Cc3cccs3)n2)cc1 | 22.9% (active)
O=C(CCc1ccccc1)NCc1cccnc1 | 1.47% (inactive)
CCOc1ccccc1Nc1nnc(SCc2ccc(C(=O)OC)o2)s1 | -4.31% (inactive)

Compound | max response
COc1ccc(N(CC(=O)Nc2ccc(F)c(F)c2)S(=O)(=O)c2c(C)[nH]c(=O)[nH]c2=O)cc1 | -1.45% (inactive)
CCOC(=O)c1c(N)nn(C(=O)c2ccccc2)c1-c1ccccc1 | -1.7% (inactive)
CCCCCCC(=O)Nc1nc(C)c(-c2csc(Nc3cccc(OC)c3)n2)s1 | -1.06% (inactive)
CCOC(=O)C1(Cc2ccccc2C)CCCN(C(=O)CN2C(=O)CSC2=O)C1 (centres undefined) | 42.6% (active)
Cc1ccc2cc(/C=N/NC(=O)[C@@H]3CCCN3)c(Cl)nc2c1 | 12.2% (inactive)
CC1CN/C(=C\C(=O)c2ccc(Br)cc2)C(=O)N1 (centres undefined) | 106% (active)
COc1ccc(C)cc1NC(=O)CSc1ccc(Cl)cc1 | 2.38% (inactive)
CCCCCCCCCCCCC(NC(C)=O)(C(=O)OCC)C(=O)OCC | -2.57% (inactive)
Oc1ccc(-c2nncn2-c2ccccc2)cc1 | 1.52% (inactive)
COc1ccc(Cl)cc1NC(=O)Cn1nc(-c2ccc(C)cc2)n(C)c1=S | 0.595% (inactive)
Cc1cc(C(C)(C)C)n2nc(C)c(-c3ccccc3)c2n1 | -2.81% (inactive)
Cc1ccc(C(=O)N2CCCC2)c(F)c1F | -2.63% (inactive)
COc1ccc(C[C@H]2CN3C(=NC[C@H]3C)N2CCNC(=O)CCC2CCCCC2)cc1 | 5.31% (inactive)
CN(C)CCOC1c2ccccc2-c2ccccc21 | 0.251% (inactive)
C=CCN(c1ccc(C(N)=O)cc1)S(C)(=O)=O | -1.24% (inactive)
O=S(=O)(c1ccc(Cl)s1)N1CCC2(CC1)OCCO2 | 2.18% (inactive)
CN1/C(=C\C(=O)c2oc3ccccc3c2N)C(C)(C)c2ccccc21 | 5.01% (inactive)
CC(=O)Nc1c2c(nn1-c1ccc(C)cc1C)CS(=O)C2 (centres undefined) | -1.87% (inactive)
Fc1ccc2nc(N3CCCCC3)sc2c1 | 29.6% (active)
Cc1cc(C)c(OCC(=O)N/N=C/c2ccco2)c(C)c1 | -3.21% (inactive)
Cn1c(/C(C#N)=C2/CCCCCN2)nc2ccccc21 | 9.03% (inactive)
COc1ccc(C(=O)NCc2nnc(SCC(=O)Nc3cccc(OC)c3)o2)cc1 | -4.63% (inactive)
Cc1cc(N2CCN(c3ccccc3)CC2)nc(N2CCOCC2)n1 | -2.2% (inactive)
CC(=O)Nc1ccc(C(=O)/C=C/c2ccc[nH]2)cc1 | 49.8% (active)

Compound | max response
CCOC(=O)c1c(NC(C)=O)sc2c(O)c(Br)ccc12 | -7.21% (inactive)
COCc1c(N)c(C)nc(Cl)c1C#N | 14% (active)
O=C(NCCc1cccc(F)c1)C1CCCN(c2nc3ccccc3s2)C1 (centres undefined) | -3.33% (inactive)
O=C(Nc1ccc(F)cc1)c1cccnc1N1CCOCC1 | -3.65% (inactive)
O=C(NCc1ccco1)c1cc2sccc2n1Cc1ccc(F)cc1 | 45.3% (active)
CCc1ccc(S(=O)(=O)Nc2cc3c(cc2N2CCCCC2)n(C)c(=O)c(=O)n3C)cc1 | 3.05% (inactive)
Cc1cccc(/C(N)=N/OC(=O)c2ccccc2Cl)c1 | 37% (active)
CCN(CC)S(=O)(=O)c1cccc(C(=O)Nc2ccccc2)c1 | 17.1% (active)
O=C(Nc1ccc(Cl)cc1)C1c2cccc[n+]2CC(=O)N1Cc1ccc2c(c1)OCO2 (centres undefined) | 17.1% (inactive)
COc1ccc(/C=N/S(=O)(=O)c2ccccc2)cc1OC | -3.6% (inactive)
O=c1c(-c2cccc(Cl)c2)c[nH]n1-c1ccccc1 | 69.9% (active)
Cc1cccnc1CCNC(=O)C1CCC(=O)N(Cc2cccc(F)c2)C1 (centres undefined) | -2.2% (inactive)
COc1ccccc1/C=C/C=N/NC(=O)CN1CCN(Cc2ccccc2)CC1 | -1.49% (inactive)
CCn1cc(S(=O)(=O)c2cccc(C)c2)c(=O)c2cc(F)c(N3CCN(C)CC3)cc21 | -2.21% (inactive)
Cc1cccc(N2CCN(C(=O)CCS(=O)(=O)c3ccc4c(c3)NC(=O)C(C)S4)CC2)c1C (centres undefined) | -1.44% (inactive)
O=C(c1ccccc1F)N1CCN(S(=O)(=O)c2ccc(Br)cc2)CC1 | -10.6% (inactive)
COc1ccc(NC(=O)NCc2ccc3c(c2)OCO3)c(OC)c1 | -2.52% (inactive)
CNC(=O)[C@]1(C(F)(F)F)C[C@H](CCc2ccccc2)CCCO1 | 3.47% (inactive)
CCc1nc(N2CCN(C(C)=O)CC2)c2c3c(sc2n1)CCCC3 | 1.8% (inactive)
CCOc1ccccc1NC(=O)Cc1cccs1 | -3.39% (inactive)
CC(C)C(c1nnnn1C1CCCCC1)N1CCN(C(=O)c2ccco2)CC1 (centres undefined) | -3.08% (inactive)
CC(C)(C)NC(=O)NC(=O)COC(=O)CCC1CCCCC1 | -2.12% (inactive)
